Activity calls are given as the source filed them. The calls were made as follows: active = hit-call score of the fitted dose curve at least 0.9, where 1 is the maximum; inactive = score below 0.9.
Assays:
[1] = ATG_GLI_CIS: Attagene CIS-FACTORIAL HepG2 Assay for human Zinc Finger Protein GLI1 (AID 2282945); conditions: HepG2, Attagene cis-factorial reporter mRNA, GLI element; actives raise or lower the signal
In short: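 HepG2 cells transiently transfected with cis-promoter multiplexed reporter units report endogenous transcription factor activity. After 24 h chemical exposure, reporter mRNA was quantified by RT-PCR, 6-FAM labelling, HpaI digestion and capillary electrophoresis, with bidirectional fitting against DMSO.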

[2] = ATG_GRE_CIS: Attagene CIS-FACTORIAL HepG2 Assay for human Glucocorticoid Response Elements (GRE) (AID 2282947); conditions: HepG2 GRE cis-reporter, Attagene multiplex mRNA; actives raise or lower the signal
In short: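 HepG2, transient cis-reporter transfection, 24 h. Reporter mRNA: RT-PCR then CE, fluorescence. Fit both directions vs DMSO.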

[3] = ATG_ISRE_CIS: Attagene CIS-FACTORIAL HepG2 Assay for human Interferon Regulatory Factor 1 (IRF1) binding to an Interferon-Stimulated Response Element (ISRE) (AID 2282948); conditions: HepG2 ISRE cis-reporter (Attagene), mRNA transcription readout; actives raise or lower the signal
In short: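 Read-out: fluorescent RT-PCR products resolved by capillary electrophoresis, reporting endogenous transcription factor activity via ISRE-driven reporter mRNA in transfected HepG2 cells dosed for 24 h; gain or loss fitted relative to DMSO.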

[4] = ATG_M_32_CIS: Attagene CIS-FACTORIAL HepG2 Assay for M32 Transcription Factor (Internal Marker) (AID 2282949); conditions: HepG2 Attagene cis-factorial M32 reporter, mRNA; actives raise or lower the signal;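 also: background control marker of the multiplexed CIS panel rather than a real target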
In short: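 Transient MRTU transfection of HepG2; 24 h compound treatment; TriZol RNA, oligo(dT) RT, reporter PCR, 6-FAM primer extension, HpaI cut, CE. Gain/loss of signal vs DMSO.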

[5] = ATG_M_06_CIS: Attagene CIS-FACTORIAL HepG2 Assay for M06 Transcription Factor (Internal Marker) (AID 2282950); conditions: HepG2 Attagene CIS-FACTORIAL M06 internal marker reporter; actives raise or lower the signal
In short: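 One of many multiplexed endpoints: HepG2 reporter mRNA after 24 h dosing, detected by RT-PCR and capillary electrophoresis fluorescence; gain or loss of signal analysed against DMSO.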

[6] = target: Hypoxia-inducible factor 1-alpha (Homo sapiens) (UniProt Q16665); assay: ATG_HIF1a_CIS: Attagene CIS-FACTORIAL HepG2 Assay for human Hypoxia Inducible Factor 1 (HIF1A) (AID 2282951); conditions: HepG2 Attagene cis-factorial HIF1a reporter transcription; actives raise or lower the signal
Sequence of Hypoxia-inducible factor 1-alpha (Homo sapiens) (Q16665 whole entry, looked up): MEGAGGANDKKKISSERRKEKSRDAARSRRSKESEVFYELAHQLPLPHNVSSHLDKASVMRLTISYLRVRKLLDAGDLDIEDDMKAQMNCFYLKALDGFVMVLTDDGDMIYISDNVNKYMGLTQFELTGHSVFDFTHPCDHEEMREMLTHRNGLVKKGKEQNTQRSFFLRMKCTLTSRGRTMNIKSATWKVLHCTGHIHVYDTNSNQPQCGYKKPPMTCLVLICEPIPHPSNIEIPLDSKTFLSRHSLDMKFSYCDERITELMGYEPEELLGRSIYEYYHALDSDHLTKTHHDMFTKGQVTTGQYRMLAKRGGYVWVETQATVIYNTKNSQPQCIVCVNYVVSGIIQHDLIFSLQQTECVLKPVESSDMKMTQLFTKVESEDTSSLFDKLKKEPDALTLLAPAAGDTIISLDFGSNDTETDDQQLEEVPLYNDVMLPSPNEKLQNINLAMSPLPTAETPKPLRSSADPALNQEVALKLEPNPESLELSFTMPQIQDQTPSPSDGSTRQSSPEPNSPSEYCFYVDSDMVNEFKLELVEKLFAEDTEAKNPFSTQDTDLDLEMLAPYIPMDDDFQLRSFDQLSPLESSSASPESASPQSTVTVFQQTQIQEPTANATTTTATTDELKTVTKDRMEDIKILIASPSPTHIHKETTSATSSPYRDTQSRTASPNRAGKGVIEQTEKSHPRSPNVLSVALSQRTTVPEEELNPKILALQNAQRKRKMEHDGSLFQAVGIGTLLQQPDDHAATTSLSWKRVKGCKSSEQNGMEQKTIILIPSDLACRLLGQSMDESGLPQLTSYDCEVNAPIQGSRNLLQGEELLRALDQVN
In short: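 HepG2 cells transiently transfected with multiple cis-regulated reporter transcription units measure endogenous transcription factor activity. After 24 h exposure, reporter mRNA is quantified by RT-PCR with 6-FAM labelling, HpaI digestion and capillary electrophoresis. Bidirectional fitting against DMSO.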

[7] = target: Hepatocyte nuclear factor 6 (Homo sapiens) (UniProt Q9UBC0); assay: ATG_HNF6_CIS: Attagene CIS-FACTORIAL HepG2 Assay for human Hepatocyte Nuclear Factor 6 (HNF6) (AID 2282952); conditions: HepG2 Attagene cis-factorial HNF6 reporter transcription; actives raise or lower the signal
Sequence of Hepatocyte nuclear factor 6 (Homo sapiens) (Q9UBC0 whole entry, looked up, the tested form may be a part): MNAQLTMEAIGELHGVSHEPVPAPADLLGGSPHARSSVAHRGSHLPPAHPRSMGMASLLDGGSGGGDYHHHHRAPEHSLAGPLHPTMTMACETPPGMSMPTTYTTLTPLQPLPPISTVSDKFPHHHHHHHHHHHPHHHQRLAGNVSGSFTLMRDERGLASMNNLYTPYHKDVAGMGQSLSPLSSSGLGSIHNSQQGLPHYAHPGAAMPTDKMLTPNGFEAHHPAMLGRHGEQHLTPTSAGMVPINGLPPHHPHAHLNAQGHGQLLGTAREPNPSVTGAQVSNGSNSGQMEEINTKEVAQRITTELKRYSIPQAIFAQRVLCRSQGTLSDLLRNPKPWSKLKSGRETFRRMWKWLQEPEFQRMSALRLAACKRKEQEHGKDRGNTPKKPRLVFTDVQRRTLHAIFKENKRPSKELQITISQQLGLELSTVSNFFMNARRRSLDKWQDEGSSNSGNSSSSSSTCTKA
In short: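 Using cis-element reporters in HepG2 liver cells, the assay tracks endogenous factor-driven transcription 24 h post-dosing. Signal comes from 6-FAM-labelled, HpaI-digested RT-PCR fragments, with gain or loss scored against DMSO.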

[8] = ATG_MRE_CIS: Attagene CIS-FACTORIAL HepG2 Assay for human Metal Responsive Element (MRE) (AID 2282954); conditions: HepG2 MRE cis-reporter transcription, Attagene multiplex; actives raise or lower the signal
In short: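 Readout: capillary electrophoresis of 6-FAM-labelled, HpaI-digested RT-PCR reporter products. System: HepG2 cells carrying transient multiplexed cis reporters, dosed 24 h. Analysis: bidirectional fit, DMSO baseline.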

[9] = ATG_PBREM_CIS: Attagene CIS-FACTORIAL HepG2 Assay for human Phenobarbital-responsive Enhancer Module (PBREM) (AID 2282955); conditions: HepG2 PBREM cis-reporter, Attagene multiplexed transcription; actives raise or lower the signal
In short: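 HepG2 cells transiently transfected with multiple cis-regulated reporter units measure endogenous transcription factor activity; 24 h compound exposure. Reporter mRNA quantified by RT-PCR, fluorescent labelling, HpaI digestion and capillary electrophoresis; bidirectional fit versus DMSO.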

[10] = target: Paired box protein Pax-6 (Homo sapiens) (UniProt P26367); assay: ATG_Pax6_CIS: Attagene CIS-FACTORIAL HepG2 Assay for human Paired Box 6 (PAX6) (AID 2282956); conditions: HepG2 CIS-FACTORIAL PAX6 reporter transcription, RNA readout; actives raise or lower the signal
Sequence of Paired box protein Pax-6 (Homo sapiens) (P26367 whole entry, looked up): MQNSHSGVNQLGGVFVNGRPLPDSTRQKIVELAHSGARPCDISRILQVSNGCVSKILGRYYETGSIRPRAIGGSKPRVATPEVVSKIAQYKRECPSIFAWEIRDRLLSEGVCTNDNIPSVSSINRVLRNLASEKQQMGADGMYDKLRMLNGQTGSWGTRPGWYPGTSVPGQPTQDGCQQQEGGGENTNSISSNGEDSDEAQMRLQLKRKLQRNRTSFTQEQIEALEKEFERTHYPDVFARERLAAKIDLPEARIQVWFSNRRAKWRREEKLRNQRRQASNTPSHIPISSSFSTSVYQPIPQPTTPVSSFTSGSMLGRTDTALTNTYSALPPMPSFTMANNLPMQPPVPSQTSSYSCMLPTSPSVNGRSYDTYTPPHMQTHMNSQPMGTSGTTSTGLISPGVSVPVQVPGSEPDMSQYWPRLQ
In short: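 Readout: reporter transcript fluorescence after RT-PCR and capillary electrophoresis. Cells: HepG2, transiently transfected with cis-regulated MRTUs. Exposure 24 h. Gain or loss of signal fitted bidirectionally relative to DMSO.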

[11] = ATG_PXRE_CIS: Attagene CIS-FACTORIAL HepG2 Assay for human Pregnane X Receptor Element (PXRE) (AID 2282957); conditions: HepG2 Attagene CIS-FACTORIAL PXRE reporter, mRNA; actives raise or lower the signal
In short: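 Using HepG2 transfected with multiple reporter transcription units, endogenous factor-driven transcription was scored as reporter mRNA after 24 h exposure.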

[12] = ATG_PPRE_CIS: Attagene CIS-FACTORIAL HepG2 Assay for human Peroxisome Proliferator-activated Response Element (PPRE) (AID 2282958); conditions: HepG2 PPRE cis-element reporter, Attagene transcription factor profiling; actives raise or lower the signal
In short: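 HepG2 cells are transiently transfected with multiplexed cis-promoter reporter units to report endogenous PPAR activity. After 24 h dosing, reporter mRNA is read by RT-PCR and capillary electrophoresis. Fitting is bidirectional against DMSO.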

[13] = ATG_RORE_CIS: Attagene CIS-FACTORIAL HepG2 Assay for human RAR-related Orphan Receptor Element (RORE) (AID 2282959); conditions: HepG2 Attagene cis-factorial RORE reporter, mRNA; actives raise or lower the signal
In short: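 HepG2 cells carrying transiently transfected cis-regulated reporter units; RORE-driven reporter mRNA quantified 24 h post-dosing by RT-PCR, 6-FAM primer extension, HpaI digestion and capillary electrophoresis. Bidirectional fit versus DMSO.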

[14] = ATG_Sox_CIS: Attagene CIS-FACTORIAL HepG2 Assay for human SRY-box transcription factor (SOX) (AID 2282960); conditions: HepG2 Attagene cis-factorial SOX reporter, mRNA; actives raise or lower the signal
In short: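 HepG2 cells transiently transfected with multiple cis-regulated reporter units, then dosed for 24 h. Reporter mRNA quantified by RT-PCR, fluorescent labelling, HpaI digestion and capillary electrophoresis; bidirectional fit versus DMSO.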

[15] = target: Transcription factor Sp1 (Homo sapiens) (UniProt P08047); assay: ATG_Sp1_CIS: Attagene CIS-FACTORIAL HepG2 Assay for human Specificity Protein 1 (Sp1) (AID 2282961); conditions: HepG2 Sp1 cis-reporter transcription, actives raise or lower the signal
Sequence of Transcription factor Sp1 (Homo sapiens) (P08047 whole entry, looked up): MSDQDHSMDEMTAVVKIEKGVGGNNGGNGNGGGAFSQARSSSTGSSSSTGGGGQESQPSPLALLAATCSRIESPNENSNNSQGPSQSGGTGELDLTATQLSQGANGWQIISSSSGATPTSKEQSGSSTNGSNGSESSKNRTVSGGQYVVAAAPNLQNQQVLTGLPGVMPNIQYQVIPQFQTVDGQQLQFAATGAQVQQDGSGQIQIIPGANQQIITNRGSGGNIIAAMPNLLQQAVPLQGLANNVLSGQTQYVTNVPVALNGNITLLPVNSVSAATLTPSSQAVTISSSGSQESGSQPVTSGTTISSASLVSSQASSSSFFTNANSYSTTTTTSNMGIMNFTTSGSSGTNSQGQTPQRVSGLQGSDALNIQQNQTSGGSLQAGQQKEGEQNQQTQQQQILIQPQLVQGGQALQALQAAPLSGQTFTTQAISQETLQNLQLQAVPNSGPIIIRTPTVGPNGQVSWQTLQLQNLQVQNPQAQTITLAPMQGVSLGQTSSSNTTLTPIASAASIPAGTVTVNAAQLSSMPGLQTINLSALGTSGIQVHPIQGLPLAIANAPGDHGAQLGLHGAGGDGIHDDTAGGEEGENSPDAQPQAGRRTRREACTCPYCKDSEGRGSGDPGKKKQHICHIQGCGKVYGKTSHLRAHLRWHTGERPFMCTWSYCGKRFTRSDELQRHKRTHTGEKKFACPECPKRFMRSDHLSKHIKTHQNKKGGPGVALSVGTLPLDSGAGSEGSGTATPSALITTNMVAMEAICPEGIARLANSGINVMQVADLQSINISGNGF
In short: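 HepG2 cells transiently transfected with multiplexed cis-regulated reporter constructs, chemical exposure 24 h. Reporter mRNA quantified by RT-PCR with capillary electrophoresis; bidirectional fit relative to DMSO.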

[16] = ATG_SREBP_CIS: Attagene CIS-FACTORIAL HepG2 Assay for human Sterol Regulatory Element Binding (SREBP) (AID 2282962); conditions: HepG2 Attagene cis-factorial SREBP reporter, mRNA; actives raise or lower the signal
In short: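 Readout: fluorescent reporter-transcript peaks resolved by capillary electrophoresis after RT-PCR. Cells were human HepG2 carrying transfected cis-promoter reporter constructs, dosed for 24 h. Gain or loss of signal was fitted against DMSO controls.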

[17] = target: Signal transducer and activator of transcription 3 (Homo sapiens) (UniProt P40763); assay: ATG_STAT3_CIS: Attagene CIS-FACTORIAL HepG2 Assay for human Signal Transducer and Activator of Transcription 3 (STAT3) (AID 2282963); conditions: HepG2, Attagene cis-factorial STAT3 reporter transcription; actives raise or lower the signal
Sequence of Signal transducer and activator of transcription 3 (Homo sapiens) (P40763 whole entry, looked up): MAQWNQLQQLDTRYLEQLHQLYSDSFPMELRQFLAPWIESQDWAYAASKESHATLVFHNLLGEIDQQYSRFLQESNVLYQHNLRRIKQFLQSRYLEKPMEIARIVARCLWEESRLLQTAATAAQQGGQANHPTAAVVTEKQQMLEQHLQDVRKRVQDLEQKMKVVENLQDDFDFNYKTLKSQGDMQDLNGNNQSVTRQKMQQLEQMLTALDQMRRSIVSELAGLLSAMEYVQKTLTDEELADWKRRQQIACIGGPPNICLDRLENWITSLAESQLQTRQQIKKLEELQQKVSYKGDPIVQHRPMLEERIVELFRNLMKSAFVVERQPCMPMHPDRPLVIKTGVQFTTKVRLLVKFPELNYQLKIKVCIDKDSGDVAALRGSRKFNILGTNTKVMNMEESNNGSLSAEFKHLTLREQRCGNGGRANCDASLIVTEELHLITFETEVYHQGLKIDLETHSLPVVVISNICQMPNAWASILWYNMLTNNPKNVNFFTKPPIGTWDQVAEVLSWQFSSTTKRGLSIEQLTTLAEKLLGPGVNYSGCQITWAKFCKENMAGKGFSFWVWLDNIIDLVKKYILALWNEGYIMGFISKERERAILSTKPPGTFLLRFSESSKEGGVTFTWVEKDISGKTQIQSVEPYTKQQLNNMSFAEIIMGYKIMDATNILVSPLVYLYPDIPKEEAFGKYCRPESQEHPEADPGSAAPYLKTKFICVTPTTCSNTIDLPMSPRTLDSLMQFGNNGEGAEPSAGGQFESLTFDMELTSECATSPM
In short: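 Uses human liver HepG2 transiently carrying cis-regulated reporter transcription units. Following 24 h dosing, reporter mRNA induction was detected by RT-PCR and capillary electrophoresis, analysed bidirectionally versus DMSO.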

[18] = ATG_TA_CIS: Attagene CIS-FACTORIAL HepG2 Assay for human TA Basal Promoter (AID 2282964); conditions: HepG2 Attagene CIS-factorial TA basal promoter reporter; actives raise or lower the signal
In short: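 Transient MRTU transfection of HepG2 preceded 24 h compound exposure. Reporter mRNA levels were then read by RT-PCR with capillary electrophoresis, and this background-control endpoint was fitted bidirectionally to DMSO.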

[19] = target: Heat shock factor protein 1 (Homo sapiens) (UniProt Q00613); assay: ATG_HSE_CIS: Attagene CIS-FACTORIAL HepG2 Assay for human Heat Shock Transcription Factor 1 (HSE) (AID 2282953); conditions: HepG2 HSE cis-reporter, Attagene RNA transcription; actives raise or lower the signal
Sequence of Heat shock factor protein 1 (Homo sapiens) (Q00613 whole entry, looked up): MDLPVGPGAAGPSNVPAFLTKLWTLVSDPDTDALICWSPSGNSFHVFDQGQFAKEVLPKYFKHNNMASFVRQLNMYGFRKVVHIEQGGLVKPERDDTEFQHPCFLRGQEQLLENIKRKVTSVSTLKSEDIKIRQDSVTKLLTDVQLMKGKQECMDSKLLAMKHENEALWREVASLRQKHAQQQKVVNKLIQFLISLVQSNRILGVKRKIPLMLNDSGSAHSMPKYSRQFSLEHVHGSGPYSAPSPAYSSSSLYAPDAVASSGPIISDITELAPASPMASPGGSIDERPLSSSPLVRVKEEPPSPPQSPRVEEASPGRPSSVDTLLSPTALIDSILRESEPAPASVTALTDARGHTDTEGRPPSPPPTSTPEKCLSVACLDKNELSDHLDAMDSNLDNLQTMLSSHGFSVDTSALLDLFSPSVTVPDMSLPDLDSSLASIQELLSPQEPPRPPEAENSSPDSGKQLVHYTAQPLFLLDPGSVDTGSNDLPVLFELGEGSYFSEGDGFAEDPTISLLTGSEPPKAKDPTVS
In short: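 Using HepG2 with transfected cis-driven reporter constructs, compound effects on endogenous factor activity are scored as reporter mRNA change at 24 h. Detection: RT-PCR, HpaI digestion, capillary electrophoresis; bidirectional fitting to DMSO.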

Measured: AC50

CCCCC(C#N)(Cn1cncn1)c1ccc(Cl)cc1 (configuration not stated)
active: [11] 13.8 µM | [16] 12.6 µM
not listed: [19]
inactive: all other assays above

O=C(Nc1ccccc1-c1ccc(Cl)cc1)c1cccnc1Cl
active: [9] 17.7 µM | [11] 4.77 µM | [15] 19.8 µM
not listed: [19]
inactive: all other assays above

CC(C)N1C(=O)c2ccccc2NS1(=O)=O
active: [11] 12.1 µM | [16] 50 µM
not listed: [9]
inactive: all other assays above

N#CN=C1SCCN1Cc1ccc(Cl)nc1
active: [11] 50 µM
not listed: [9] | [19]
inactive: all other assays above

CC(C)Oc1cccc(NC(=O)c2ccccc2C(F)(F)F)c1
active: [8] 28.7 µM | [11] 4.22 µM | [12] 21.3 µM | [13] 33.6 µM
not listed: [19]
inactive: all other assays above

Nc1c(Cl)c(Cl)nc(C(=O)O)c1Cl
active: [11] 69.5 µM
not listed: [9]
inactive: all other assays above

Cc1cnc(C2=NC(C)(C(C)C)C(=O)N2)c(C(=O)O)c1 (configuration not stated)
active: [11] 24.8 µM
not listed: [9] | [19]
inactive: all other assays above

Cn1c(-c2ccccc2)cc(-c2ccccc2)[n+]1C
not listed: [12] | [19]
inactive: all other assays above

COP(=S)(OC)SCn1nnc2ccccc2c1=O
active: [8] 17.3 µM | [9] 36.3 µM | [11] 5.87 µM | [13] 31 µM | [15] 32.5 µM | [16] 19.8 µM
not listed: [2] | [19]
inactive: all other assays above

O=C1C2CC=CCC2C(=O)N1SC(Cl)(Cl)Cl (configuration not stated)
not listed: [2] | [13]
inactive: all other assays above

CC1(C)CCC(=Cc2ccc(Cl)cc2)C1(O)Cn1cncn1 (configuration not stated)
active: [11] 3.16 µM | [12] 29.7 µM | [16] 15 µM
not listed: [19]
inactive: all other assays above

Nc1cnn(-c2ccccc2)c(=O)c1Cl
active: [11] 81.5 µM
not listed: [19]
inactive: all other assays above

COC(=O)NS(=O)(=O)c1ccc(N)cc1
active: [11] 19.9 µM
not listed: [19]
inactive: all other assays above

CS(=O)(=O)c1cc(C(F)(F)F)ccc1C(=O)c1cnoc1C1CC1
active: [11] 40.2 µM
not listed: [19]
inactive: all other assays above

Clc1nc(Cl)nc(Nc2ccccc2Cl)n1
active: [11] 39.7 µM | [12] 18.7 µM
not listed: [19]
inactive: all other assays above

COC(=O)c1c(C(F)F)nc(C(F)(F)F)c(C2=NCCS2)c1CC(C)C
active: [8] 18.5 µM | [9] 0.876 µM | [11] 0.123 µM | [12] 50 µM | [13] 26.8 µM
not listed: [2] | [19]
inactive: all other assays above

— PubChem BioAssay (EPA / NIEHS)
